Assay outcomes (PubChem BioAssay)
Most compounds without a hit are left out; they make up all but 14% or so of the library.
Shiga inhibitor: A qHTS for Small Molecule Inhibitors of Shiga Toxin; 9.2% of 290,000 active; Vero cells, Shiga toxin protein synthesis inhibition reporter; inhibition, % at 38.7 µM; AID 2315, 2010; in the data active = inhibition mostly above about 28%, no sharp cut-off; inactive = mostly below about 43%; note: 0% is about no effect
Cycloheximide cs: Cycloheximide Counterscreen for Small Molecule Inhibitors of Shiga Toxin; cell reporter, cycloheximide protein synthesis inhibition counterscreen; max response, %; 12% of 300,000 active; in the data active = max response mostly above about 13%, no sharp cut-off; inactive = mostly below about 14%; note: read at 38.3 µM for the half of the compounds with a filed dose; 0% is about no effect
NS1 inh: qHTS Assay for Inhibitors of Influenza NS1 Protein Function. 0.4% of 270,000 active. Potency, µM (titrated, usually from 46.1 µM), for inactives: top-dose activity, positive = more growth; calls by dose curve; note: potency is the fitted concentration of half-maximal effect; actives are rising curves; nearly all actives have a fitted effect of over 50% in size
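Read-out: OD600 growth recovery of NS1-expressing budding yeast. Cells grown overnight at 30C in -URA glucose medium, washed, resuspended and diluted 1:100 in 2% galactose assay medium, pH 6.0. Same strain lacking NS1 served as positive control.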
Giardia FBPA inh: qHTS Assay for Inhibitors of Fructose-1,6-bisphosphate Aldolase from Giardia Lamblia | A8B2U2 | purified Giardia FBPA | Potency, µM (highest dose often 59.6 µM), for the others: top-dose activity, negative = inhibition, most hits filed as inhibitors | 0.71% of 290,000 active | AID 2451, 2010; note: potency is the fitted concentration of half-maximal effect; % is set by controls: 0 for no effect and ±100 for the full control effect; nearly all actives have a fitted effect of over 55% in size
Target sequence (A8B2U2 whole entry, looked up): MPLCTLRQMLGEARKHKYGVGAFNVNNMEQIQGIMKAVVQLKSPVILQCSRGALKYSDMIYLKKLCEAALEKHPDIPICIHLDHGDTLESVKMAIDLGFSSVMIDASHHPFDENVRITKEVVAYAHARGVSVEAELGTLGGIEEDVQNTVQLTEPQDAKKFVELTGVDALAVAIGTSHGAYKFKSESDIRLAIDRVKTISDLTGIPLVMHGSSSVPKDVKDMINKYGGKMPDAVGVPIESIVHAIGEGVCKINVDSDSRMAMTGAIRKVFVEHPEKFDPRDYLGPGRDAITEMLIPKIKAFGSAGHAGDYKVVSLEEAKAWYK
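Giardia FBPA (40 nM reagent) was preincubated 10 min at RT with compound (up to 57.5 uM final), then substrate plus GAPDH/TPI/NAD/arsenate coupling system with diaphorase/resazurin was added; resorufin fluorescence (525/598 nm) was read after 20 min.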
LmPK inhibitor: qHTS Assay for Inhibitors of Leishmania Mexicana Pyruvate Kinase (LmPK); AID 1721, 2009; Potency, µM (series often up to 57.5 µM), for the others: top-dose activity change, negative = inhibition, actives largely listed as inhibitors; Q27686; purified LmPK, Kinase-Glo ATP luminescence, 1 h; 0.37% of 290,000 active; note: potency is the fitted concentration of half-maximal effect; % is set by controls: 0 for no effect and ±100 for the full control effect
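qHTS format; LmPK 0.1 nM; substrates PEP 0.5 mM and ADP 0.1 mM. One-hour room-temperature incubation, then coupled luciferase luminescence; 0.5 nM enzyme wells mark activation.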
Starred values were filed as active, the others as inactive; i = inactive; u = inconclusive; x = no result given; [ ] = remark or other dose. Unless noted, calls come from the whole dose curve; as a rule, active = well fitted curve in the direction sought with a large enough effect; inconclusive = small, poorly fitted or top-dose-only effect, or another doubt; inactive = no such curve, though single readings can be large; an effect the other way counts as inactive or inconclusive.

SMILES | Shiga inhibitor | Cycloheximide cs | NS1 inh | Giardia FBPA inh | LmPK inhibitor
CC(C)n1cnc2c(Nc3cccc(F)c3)nc(NCCO)nc21 | 25 | 19* | -6% | -8% | 2%
COc1ccc(C(=O)OCc2csc(C)n2)c(O)c1 | 61* | 42* | -2% | 0% | -15%
Cc1ccc(/C=C/C(=O)NCc2cccs2)c(C)c1 | 53* | 37* | -8% | u | 4%
Cc1cc(C)n2c(SCC(=O)N(CC(C)C)c3c(N)n(CC(C)C)c(=O)[nH]c3=O)nnc2n1 | -16 | 1 | x | -4% | -6%
CCN1/C(=C\C=C\C2=[N+](CC)c3ccccc3C2(C)C)C(C)(C)c2ccccc21 | -25 | -6 | -41% | 21% | 10µM*
C[C@H](O/N=C1/[C@H]2O[C@@H]2[C@@H](O)[C@H]2[C@H]1CCn1c(=O)n(-c3ccccc3)c(=O)n12)c1cn([C@H](CO)Cc2ccccc2)nn1 | x | x | x | -3%[12.9 µM] | x
CN(C)c1cccc2c(S(=O)(=O)N3CCOCC3)cccc12 | -10 | -1 | -11% | u | -1%
COc1ccc(C(=O)OCCN2CCOCC2)cc1 | 44* | 25* | 12% | -20% | 2%
Cc1ccc2c(CN(C)Cc3cccc(F)c3)cc(=O)oc2c1 | 88* | 30* | -5% | 6% | 2%
O=C(Nc1nc2ccccc2s1)c1ccc([N+](=O)[O-])o1 | 48* | 33* | 0% | 0% | -2%
CCOc1ccc(Nc2nc3ccccc3n3nnnc23)cc1 | 100* | 59* | -1% | -5% | 2%
CC(=O)COc1cccc2ccc(/C=C/c3ccc(Br)s3)nc12 | 36* | 20 | -55% | -8% | 6%
O=C(COc1ccc2ccccc2c1)N1CCNCC1 | 52* | 12* | 3% | x | 5%
O=C(O)c1ccc(NC(=O)c2cc3ccccc3o2)cc1 | 47 | 21* | -26% | -2% | -2%
COc1ccc(C2=NS(=O)(=O)N(C)C(C(=O)N3CCCCC3)=C2)cc1OC | -4 | 1 | 5% | 9% | 0%
Cn1c(=O)c2c(nc(Br)n2Cc2nnc(N)s2)n(C)c1=O | -6 | -2 | 6% | 1% | -1%
O=C(NC(=S)Nc1ccc(Br)cn1)c1cccnc1 | 30 | 28* | -3% | -10% | 3%
COc1cccc(C(=O)Nc2ccc(NC(=O)C3CC3)nc2)c1 | 24 | 18* | -11% | 7% | -3%
CC(=O)c1nnn(-c2ccc([N+](=O)[O-])cc2)c1C | -3 | 9 | x | 10% | -1%
CC(C)c1ccc(CN(C(=O)/C=C/c2ccco2)C2CCS(=O)(=O)C2)cc1 (centres undefined) | 13 | 7 | 3% | -1% | 4%
CCn1cc(CNC(=O)/C=C/c2cnn(C)c2)c(C)n1 | 14 | -1 | 23% | -3% | 2%
Cc1ccc(C(=O)OCC(=O)NC2CCCCC2)o1 | 31 | 15* | -5% | x | -1%
COC(=O)[C@@H]1CC[C@H](C)[C@@H](c2ccc(C)cc2)N1C(=O)c1ccc(/C=N\OC[C@@H](O)[C@H]2O[C@H]3OC(C)(C)O[C@H]3[C@@H]2O)cc1 | x | x | x | 2%[12.9 µM] | x
COc1ccc(NC(=O)NCCN2C(=O)C3C4C=CC(C4)C3C2=O)cc1 (centres undefined) | 60* | 32* | 5% | 3% | -2%
CN1C(=O)C(=Cc2ccccc2OCc2ccccc2Cl)C(=O)N(C)C1=O | -1 | 10 | -7% | -1% | 3%
SMILES | Shiga inhibitor | Cycloheximide cs | NS1 inh | Giardia FBPA inh | LmPK inhibitor
CN1C(=O)/C(=C\N2CCc3ccccc32)C(=O)NC1=S | 14 | 13* | 18% | u | 2%
CCS(=O)(=O)c1nc(S(=O)(=O)c2ccc(C)cc2)c(NCC(C)C)s1 | 8 | -5 | x | x | x
CCc1nc(OCCN(CC)CC)c2oc3ccccc3c2n1 | 27 | 27* | -7% | -14% | 3%
CC(C)c1ccc(C(=O)NCCCN2CCOCC2)cc1 | 60 | 37* | 2% | 4% | 5%
COc1ccccc1N1CCN(/N=C/c2cccc(O)c2)CC1 | 85* | 29* | -34% | 3% | -3%
O=C(Nc1ccc2c(c1)OCO2)c1ccncc1 | 18 | 15 | -1% | 4% | -5%
O=C(NCCCn1ccnc1)c1cc(-c2ccc(Br)cc2)on1 | 59 | 29* | x | 4% | 8%
CCOC(=O)N1CCN(/C=C(\C#N)c2nc3ccccc3s2)CC1 | 82* | 15* | -19% | -1% | 2%
CCCCNCc1cc2ccccc2o1 | -4 | -2 | 2% | -4% | -7%
C/C(=N\NC(=S)NCCc1ccccc1)c1cccc(Br)c1 | 13 | 1 | 3% | -6% | -3%
Cc1ccc(-c2nc3sc4c(c3c(=O)n2N)CC(C)(C)OC4)cc1 | 15 | 12 | 1% | 3% | -7%
